From PubChem BioAssay
“And” between values parts separate entries of the source, which are not always exact repeats. Identical values can stand only once. Inconclusive results are not listed. The source made the active and inactive calls.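 Rule for the calls, unless noted: active = compounds whose cell count with miR-34 switched on is under 0.7 times the count with it off; inactive = the rest.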

How the values were obtained:
[1] = target: ATP-dependent translocase ABCB1 (Homo sapiens) (UniProt P08183); assay: P-glycoprotein substrate transport blockade – cell-based (AID 377; in the data active = fluorescence slope change above about 50%); details: MDR1-expressing cells, fluorescent substrate accumulation slope; stronger effect = higher value; concentration not given here
ATP-dependent translocase ABCB1 (Homo sapiens), sequence (P08183 whole entry, looked up): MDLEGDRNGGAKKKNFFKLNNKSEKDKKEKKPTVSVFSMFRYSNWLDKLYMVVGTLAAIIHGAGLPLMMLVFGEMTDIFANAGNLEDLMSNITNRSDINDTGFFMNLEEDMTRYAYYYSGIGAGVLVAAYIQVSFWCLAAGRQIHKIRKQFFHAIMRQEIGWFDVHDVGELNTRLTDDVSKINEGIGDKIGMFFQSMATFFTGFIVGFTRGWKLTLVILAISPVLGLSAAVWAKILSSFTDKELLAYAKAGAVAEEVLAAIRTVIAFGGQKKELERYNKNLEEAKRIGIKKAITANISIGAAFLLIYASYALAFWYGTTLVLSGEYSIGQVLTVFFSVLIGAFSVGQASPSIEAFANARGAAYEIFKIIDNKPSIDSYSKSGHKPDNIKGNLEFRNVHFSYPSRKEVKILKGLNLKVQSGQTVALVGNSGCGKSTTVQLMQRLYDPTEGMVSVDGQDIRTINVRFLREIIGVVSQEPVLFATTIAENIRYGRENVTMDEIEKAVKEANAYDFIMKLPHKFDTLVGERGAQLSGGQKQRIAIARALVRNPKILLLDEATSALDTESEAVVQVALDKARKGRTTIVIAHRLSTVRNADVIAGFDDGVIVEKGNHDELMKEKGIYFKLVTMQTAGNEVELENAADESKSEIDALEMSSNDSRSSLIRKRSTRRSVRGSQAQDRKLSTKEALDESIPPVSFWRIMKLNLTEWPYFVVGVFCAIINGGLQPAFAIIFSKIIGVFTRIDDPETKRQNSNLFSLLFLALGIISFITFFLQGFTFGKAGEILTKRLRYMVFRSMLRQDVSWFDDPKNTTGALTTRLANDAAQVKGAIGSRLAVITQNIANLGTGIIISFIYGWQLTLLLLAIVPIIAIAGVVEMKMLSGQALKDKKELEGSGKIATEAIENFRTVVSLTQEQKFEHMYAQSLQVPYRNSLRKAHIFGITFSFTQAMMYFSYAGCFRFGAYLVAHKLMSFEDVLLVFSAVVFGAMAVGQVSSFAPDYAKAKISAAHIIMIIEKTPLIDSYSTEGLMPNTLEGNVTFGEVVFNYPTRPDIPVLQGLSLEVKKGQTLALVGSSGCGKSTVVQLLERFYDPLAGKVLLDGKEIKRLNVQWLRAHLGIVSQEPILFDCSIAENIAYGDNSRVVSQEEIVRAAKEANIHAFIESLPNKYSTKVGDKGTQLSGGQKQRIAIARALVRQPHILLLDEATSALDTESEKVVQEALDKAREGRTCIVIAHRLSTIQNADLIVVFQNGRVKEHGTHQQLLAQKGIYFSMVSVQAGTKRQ

[2] = compounds altering viability of human ES cells (AID 493140; call rule not given here;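 note: cells exposed to compounds for four days before counting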); details: human embryonic stem cell survival screen; stronger effect = higher value
[3] = P. berghei load reduction in hepatocytes – cell-based, HepG2, luciferase luminescence, HepG2 viability, primary screen (AID 624349; in the data active = parasite load remaining mostly below about 12%, no sharp cut-off; inactive = mostly above about 10%;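 note: 100% = mean of DMSO negative control wells on the same plate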); details: P. berghei liver stage in HepG2, luciferase luminescence, concentration not given here; parasite load remaining: stronger effect = lower value; viability: measured here: HepG2 viability without parasites
[4] = viability loss with induced miR-34 in A549 – imaging, A549 dox-inducible miR-34, nuclei and caspase counts, primary screen (AID 1347080); details: A549 miR-34 inducible, Hoechst nuclei count, 48 h
[5] = galactose survival enhancers in mitochondrial complex I cybrids – cell-based, galactose medium, ATP luminescence, primary screen (AID 1645843;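 active = z-score of at least 1.8 in each of two replicates, scored against plate mean and spread of sample wells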;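 note: positive z means more ATP and so rescue of galactose-driven cybrid death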); details: complex I mutant cybrid cells, 72 h, stronger effect = higher value
[6] = compounds altering circadian rhythm period length – cell-based, LOPAC library, luminescence reporter (AID 2774; call rule not given here;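 note: values are relative to mean of DMSO wells on each plate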); details: circadian reporter cells, at 7 µM, actives lie on both sides
[7] = chitosan synthesis blockers in C. neoformans – flow cytometry, Cibacron Brilliant Red staining (AID 1347148; call rule not given here;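 note: compound exposure lasted three days at 37 degrees C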); details: Cryptococcus neoformans chitosan, stronger effect = lower value; at 10 µM unless noted
[8] = measured here: relative caspase fold change +Dox/-Dox
[9] = measured here: total cells with miR-34 induction, stronger effect = lower value
[10] = measured here: total cells without miR-34 induction
[11] = stronger effect = lower value, cell number ratio, induced over uninduced

SMILES	fluorescence slope change [1]	survival [2]	parasite load remaining [3]	viability [3]	fold change ([4]; stronger effect = lower value)	fold change [4, 8]	cell count [4, 9]	cell count [4, 10]	fold change [4, 11]	z-score [5]	period change [6]	fold fluorescence [7]
CC(C)C[C@H]1C(=O)N2CCC[C@H]2[C@]2(O)O[C@](NC(=O)[C@@H]3C=C4c5cccc6[nH]cc(c56)C[C@H]4N(C)C3)(C(C)C)C(=O)N12	95.9% (active)	9.42 (inactive)	59.7% (inactive)	94.6%	0.917 (inactive)	1.12	7540	8220				
C[C@]12CC3SC3C[C@@H]1CC[C@@H]1[C@@H]2CC[C@]2(C)[C@@H](O)CC[C@@H]12 (stereo partly drawn)		17.5 (inactive)	87.8% (inactive)	72.9%	0.913 (inactive)	0.52	9130	10000				
COc1cc2c3cc1Oc1cc(ccc1O)C[C@@H]1c4c(cc(OC)c(O)c4Oc4cccc(c4)C[C@@H]3N(C)CC2)CC[N+]1(C)C		7.17 (inactive)	52.1% (inactive) and 85.1% (inactive)	113% and 81.4%		1.32	8210	9980	0.822 (inactive)			
CC1CCCC(O)CCCCCc2cc(O)cc(O)c2C(=O)O1 (stereo not drawn)					0.901 (inactive)	1.75	8720	9680		-0.095 (inactive)		
C/C=C1/C[N+]2(C)CCC34C(=C(C=O)[C@H]1C[C@@H]32)Nc1ccccc14 (stereo partly drawn)	21.2% (inactive)	3.83 (inactive)	95% (inactive)	101%	0.931 (inactive)	1.21	8700	9340				
C[C@@H]1NCCc2cc(O)c(O)cc21	-10.9% (inactive)	6 (inactive)	75.9% (inactive) and 47.5% (inactive)	120% and 73.8%		1.51	8760	10400	0.841 (inactive)			
CN1CCC(c2ccc(F)cc2)C(COc2ccc3c(c2)OCO3)C1 (stereo not drawn)						1.59	7350	8110	0.906 (inactive)	-1.4 (inactive)		
NC(Cn1oc(=O)[nH]c1=O)C(=O)O (stereo not drawn)					0.991 (inactive)	0.896	10000	10100		0.64 (inactive)	-0.055 h (inactive)	
C[C@]12CC(=CO)C(=O)CC1CCC1C2CC[C@@]2(C)C1CC[C@]2(C)O (stereo partly drawn)					0.96 (inactive)	2.87	9400	9790		-1.14 (inactive)		
COc1ccn(C)c(=O)c1C#N		4.25 (inactive)	84.9% (inactive)	97.3%	0.883 (inactive)	1.32	9150	10400				
CCCCCc1cc(O)c2c(c1)OC(C)(C)[C@H]1CCC(C(=O)O)=CC21 (stereo partly drawn)												7.25 (inactive)
O=c1ccc2cc(OC3O[C@H](CO)[C@@H](O)[C@H](O)[C@H]3O)c(O)cc2o1 (stereo partly drawn)			70.5% (inactive)	96.1%		0.932	9360	9590	0.976 (inactive)			
